Measurements taken from PubChem BioAssay.
The source made the active and inactive calls. The rule behind the calls is not given here.

molecular target: Pantothenate synthetase (Mycobacterium tuberculosis (strain ATCC 25618 / H37Rv)) (UniProt P9WIL5); test: Coupled enzyme confirmation of inhibitors against recombinant Mtb PanC (AID 375); conditions: coupled enzyme assay; at 10 µM, stronger effect = higher value;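 note: 0% = full reaction with vehicle and 100% = no enzyme background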
Sequence (P9WIL5 whole entry, looked up): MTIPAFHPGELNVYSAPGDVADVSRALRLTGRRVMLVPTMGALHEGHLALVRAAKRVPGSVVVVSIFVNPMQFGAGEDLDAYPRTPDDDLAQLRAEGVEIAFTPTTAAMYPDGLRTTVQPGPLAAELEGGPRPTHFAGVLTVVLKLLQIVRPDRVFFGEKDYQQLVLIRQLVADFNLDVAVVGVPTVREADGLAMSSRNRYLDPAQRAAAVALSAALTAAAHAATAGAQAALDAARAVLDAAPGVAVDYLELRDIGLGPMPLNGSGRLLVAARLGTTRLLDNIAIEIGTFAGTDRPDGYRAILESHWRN

Compound | inhibition
O=C(c1ccc(Cl)cc1)N(Cc1cccs1)C1CCS(=O)(=O)C1 (stereo not given) | 0% (inactive)
COc1cccc(C(=O)OCn2nnc3ccccc3c2=O)c1OC | 0% (inactive)
Cc1cc(NS(=O)(=O)Cc2ccccc2)cc(C)c1OCC(=O)N1CCOCC1 | 4% (inactive)
CCC(C)(C(=O)NC1CCCC1)N(Cc1cccs1)C(C)=O (stereo not given) | 2% (inactive)
CC1CN(C(=O)CSc2ncnc3sccc23)CC(C)O1 (stereo not given) | 0% (inactive)
COc1ccc(Cl)cc1S(=O)(=O)N1CCN(c2ccc(F)cc2)CC1 | 0% (inactive)
Nc1nnnn1/N=C/c1ccccn1 | 0% (inactive)
Cc1ccccc1NC(=O)C1Cc2ccccc2C(=O)O1 (stereo not given) | 0% (inactive)
CCN1C(=O)/C(=C2\C=Cc3ccccc3N2CC)OC1=S | 11% (inactive)
Cc1ccnc(NC(=O)C2CCC(CNc3c(N4CCCC4)c(=O)c3=O)CC2)c1 (stereo not given) | 0% (inactive)
COc1cc(C(=O)Nc2cc(Cl)ccc2C)c(-n2cnnn2)cc1OC | 9% (inactive)
CCN1CCN(CCCNC(=O)c2cc3sccc3n2CC)CC1 | 0% (inactive)
CCN(CC)CCOC(=O)c1ccc(NC(=O)COc2cc(=O)n(CC)c3ccccc23)cc1 | 2% (inactive)
COc1cccc(C(=O)Nc2cnc(NC(=O)c3ccco3)cc2C)c1 | 9% (inactive)
Cc1nnc(SCC(=O)Nc2ccc3c(c2)OCCO3)n1CC1CCCO1 (stereo not given) | 0% (inactive)
Cn1cccc1-c1cc(C(=O)O)[nH]n1 | 0% (inactive)
O=C(NCC1CCCO1)C1c2ccccc2C(=O)N1C1CCCCCC1 (stereo not given) | 0% (inactive)
CC(=O)Nc1nnc(SCC(=O)NCC2CCCO2)s1 (stereo not given) | 0% (inactive)
COc1ccc(-c2nc(C(N)=O)c3[nH]c(=O)n(-c4cccc(Cl)c4)c3n2)cc1OC | 1% (inactive)
CCOC(=O)c1sc(NC(=O)c2c(C)nn(Cc3ccccc3)c2C)cc1C | 0% (inactive)

Compound | inhibition
Cc1c(C)n(C(=O)CN2CCN(c3ccccn3)CC2)c2ccccc12 | 0% (inactive)
CCCNC(=O)c1c(N)n(-c2cc(OC)cc(OC)c2)c2nc3ccccc3nc12 | 8% (inactive)
CSc1ccc(-c2cc(=O)c3ccccc3o2)cc1 | 5% (inactive)
COc1ccc(N2C(=O)CC(N3CCN(c4ccccc4F)CC3)C2=O)cc1 (stereo not given) | 0% (inactive)
Cc1ccc2c(C(=O)CN3CCSCC3)c(C)[nH]c2c1 | 0% (inactive)
O=C1CC(C(=O)Nc2ccccc2)C2(CCCC2)O1 (stereo not given) | 2% (inactive)
Cc1nnc(SC(=O)N2c3ccccc3Sc3ccccc32)s1 | 6% (inactive)
COc1cccc(-n2ccnc2SCC(=O)N2CCc3ccccc32)c1 | 0% (inactive)
CC(=O)Nc1ccc(NC(=O)Cn2cc3c(n2)CCC(C)C3)cc1 (stereo not given) | 3% (inactive)
CC1(C)CNC(=O)CC(C)(C)N1O | 0% (inactive)
COC(=O)c1sc(S(=O)(=O)NCc2cccs2)c(C(=O)OC)c1C | 0% (inactive)
Nc1nc(Nc2cccc3ccccc23)nc(C2CCCC2=O)n1 (stereo not given) | 5% (inactive)
Cc1nnc(SCC(=O)NCCN2C(=O)CSC2=O)s1 | 7% (inactive)
CCc1ccc(CN(C)CCc2ccccn2)cc1 | 1% (inactive)
CC(C)CNC(=O)c1c(N)n(/N=C/c2ccccn2)c2nc3ccccc3nc12 | 0% (inactive)
O=C(COc1ccccc1)N1CCN(c2ncnc3c2cnn3-c2ccccc2)CC1 | 0% (inactive)
O=C1CN(c2ccccc2F)C(=O)CN1c1ccccc1F | 0% (inactive)
O=C(Nc1cccc(NC(=O)c2ccco2)c1)c1ccc2c(c1)OCO2 | 0% (inactive)
O=C(Nc1ccc(N2CCOCC2)c(F)c1)c1ccncc1 | 0% (inactive)
CC(=O)c1ccc(OCC(O)CN2CC(C)OC(C)C2)cc1 (stereo not given) | 0% (inactive)
